This note sets out measurements from PubChem BioAssay (Tox21).

Each structure is given as a SMILES string. Records with an inconclusive call do not appear. Entries that show only a call come without a potency. Calls of active or inactive are those of the source. The call rests on the fitted dose curve.

A short description of the first assay: qHTS assay for small molecule agonists of the p53 signaling pathway - cell viability (AID 651633).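 Further: p53RE-bla HCT reporter cells with a stable beta-lactamase p53 reporter; nearly all actives have a fitted effect of over 30% in size.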 The conditions noted are these: p53RE-bla HCT-116 viability, ATP luminescence, 16 h; series mostly up to 83.3 µM. An outline of the steps:
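p53RE-bla cells, seeded at 4,000 per well and rested 5 h at 37 C/5% CO2, received compounds in DMSO for 16 h at 37 C. CellTiter-Glo was then added, and luminescence was read after 30 min at room temperature to gauge cytotoxicity.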
In general terms: qHTS replaces the single test concentration by a dilution series.
As for `C[C@@H]1[C@@H]2Cc3ccc(O)cc3[C@@]1(C)CCN2CC1CC1`, the Potency entry is “inactive”.
The same measure, in the same setting: for `C[C@@H]1[C@H]2Cc3ccc(O)cc3[C@]1(C)CCN2C` the value was “inactive”.
With `CC(C)C[C@H]1C(=O)N2CCC[C@H]2[C@]2(O)O[C@](NC(=O)[C@@H]3C[C@@H]4c5cccc6[nH]cc(c56)C[C@H]4N(C)C3)(C(C)C)C(=O)N12`, the Potency result is “inactive”.
On to `C=CCC1([C@@H](C)CCC)C(=O)NC(=O)NC1=O`, for which the Potency result was “inactive”.
As for `c1ccc2c(c1)Sc1ccccc1N2C[C@@H]1CN2CCC1CC2`, the Potency result is “inactive”.
In the case of `C[C@@H](Cc1ccccc1)NCCC(c1ccccc1)c1ccccc1`, the Potency entry is “inactive”.
Consider `CC[C@H]1[C@@H]2C[C@H]3[C@@H]4N(C)c5ccccc5[C@]45C[C@@H](C2[C@H]5O)N3[C@@H]1O` (stereo partly drawn), for which the Potency entry is “inactive”.
With `CC(N)Cc1ccc2c(c1)OCO2` (stereo not drawn), the Potency entry was “inactive”.
Turning to `CN1c2ccccc2C(NCCCCCCC(=O)O)c2ccc(Cl)cc2S1(=O)=O` (stereo not drawn), the Potency result was “inactive”.
On to `CN[C@]1(c2ccccc2Cl)CCCCC1=O`, for which the Potency result is “inactive”.
As to `C[C@]12CC[C@@H]3c4ccc(OC(=O)N(CCCl)CCCl)cc4CC[C@H]3[C@@H]1CC[C@@H]2OP(=O)(O)O`, the Potency entry is “inactive”.
For `CC(=O)[C@@]1(O)CC[C@H]2[C@@H]3CCC4=CC(=O)CC[C@]4(C)C3(F)[C@@H](O)C[C@@]21C` (stereo partly drawn), the Potency entry was “inactive”.

A further assay is described as follows: qHTS assay for small molecules that induce genotoxicity in human embryonic kidney cells expressing luciferase-tagged ATAD5 - cell viability (AID 651634). Further: nearly all actives have a fitted effect of over 25% in size. Further: potency means the concentration at half of the fitted maximal effect. The conditions noted are these: HEK293T ATAD5-luc cells viability, CellTiter-Fluor, 15.5 h; series mostly up to 83.3 µM. An outline of the steps:
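HEK293T ATAD5-luc cells, 2,000/well; compound 15.5 hr, 37C/5% CO2; CellTiter-Fluor 30 min, 37C; fluorescence read.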
In the case of `CC(C)=CCN1CC[C@]2(C)c3cc(O)ccc3C[C@H]1[C@H]2C`, the Potency entry is “inactive”.
Regarding `CN[C@@]1(c2ccccc2Cl)CCCCC1=O`, the Potency result is “inactive”.
`CCNC1(c2cccs2)CCCCC1=O` (stereo not drawn): the Potency entry is “inactive”.
Consider `CNC(C)CC1CCCCC1` (stereo not drawn), for which the Potency result was “inactive”.
Turning to `CCC1(c2ccccc2)C(=O)NC(=O)N(C)C1=O` (stereo not drawn), the Potency result was “inactive”.
As for `COc1cc([C@@H]2c3cc4c(cc3[C@@H](O)[C@H]3COC(=O)[C@H]23)OCO4)cc(OC)c1O`, the Potency was 0.298 µM (active).
On to `CN1CC[C@@]23CCCC[C@@H]2[C@@H]1Cc1ccc(O)cc13`, for which the Potency entry is “inactive”.
With `CNC(C)Cc1ccccc1` (stereo not drawn), the Potency entry is “inactive”.
As for `CN[C@@H](C)Cc1ccccc1`, the Potency entry was “inactive”.
With `CCCCNC(C)(C)[P+](=O)O`, the Potency entry is “inactive”.
Still for that read-out and setting: for `O=C1C[C@@H]2OCC=C3CN4CC[C@]56c7ccccc7N1[C@H]5[C@H]2[C@H]3C[C@H]46` (tested in a mixture with another compound) the value was “inactive”.
In the case of `C/C=C(\CC)C(=O)NC(N)=O`, the Potency entry is “inactive”.
As for `C[C@]12CCC(=O)C[C@@H]1CC[C@@H]1[C@@H]2CC[C@@]2(C)[C@H]1CC[C@]2(C)O`, the Potency result was “inactive”.
On the same count and under the same terms, for `Cc1nnc2n1-c1ccc(Cl)cc1C(c1ccccc1)=NC2` the value was “inactive”; for `N#CC(C#N)=Cc1cc(O)c(O)c(O)c1`, 29.8 µM (active).
As for `O=C(O)CCCO`, the Potency result was “inactive”.
Regarding `Oc1ccc2c3c1O[C@H]1[C@@H](O)C=C[C@H]4[C@H](C2)NCC[C@@]341`, the Potency entry was “inactive”.
As to `O=P1(N(CCCl)CCCl)NC(OO)CCO1` (stereo not drawn), the Potency result was “inactive”.
Consider `COC(=O)[C@H]1[C@@H](OC(=O)c2ccccc2)C[C@@H]2CC[C@H]1N2C`, for which the Potency result was “inactive”.
The same measure, in the same setting: for `O=C1CN=C(c2ccccc2)c2cc(Cl)ccc2N1` the value was “inactive”; for `C=C[C@H]1CN2CC[C@H]1C[C@H]2[C@H](OC(=O)OCC)c1ccnc2ccc(OC)cc12`, “inactive”; for `CCc1cc(OC)c(C[C@@H](C)N)cc1OC`, “inactive”.
In the case of `CC(C)[C@H]1C(=O)N2CCC[C@H]2[C@]2(O)O[C@](NC(=O)[C@@H]3C[C@@H]4c5cccc6[nH]cc(c56)C[C@H]4N(C)C3)(C(C)C)C(=O)N12`, the Potency result is “inactive”.
As for `C[C@]12CC[C@H]3[C@@H](CCC4=C(Cl)C(=O)CC[C@@]43C)[C@@H]1CC[C@@H]2O`, the Potency result was “inactive”.
With `Clc1ccc(C(Cn2ccnc2)OCc2csc3c(Cl)cccc23)c(Cl)c1` (stereo not drawn), the Potency entry was “inactive”.
Same read-out and setting: for `C[C@@H]1[C@@H]2Cc3ccc(O)cc3[C@@]1(C)CCN2CC1CC1` the value was “inactive”.
For `C[C@@H]1[C@H]2Cc3ccc(O)cc3[C@]1(C)CCN2C`, the Potency entry is “inactive”.
The same measure, in the same setting: for `[H+].[H+].[Hg+2].[O-]B([O-])[O-].[c-]1ccccc1` the value was 9.44 µM (active); for `C=CCC1([C@@H](C)CCC)C(=O)NC(=O)NC1=O`, “inactive”.
Regarding `c1ccc2c(c1)Sc1ccccc1N2C[C@@H]1CN2CCC1CC2`, the Potency result is “inactive”.
The same measure, in the same setting: for `C[C@@H](Cc1ccccc1)NCCC(c1ccccc1)c1ccccc1` the value was “inactive”.
Take `CC[C@H]1[C@@H]2C[C@H]3[C@@H]4N(C)c5ccccc5[C@]45C[C@@H](C2[C@H]5O)N3[C@@H]1O` (stereo partly drawn): the Potency entry is “inactive”.
As for `CC(N)Cc1ccc2c(c1)OCO2` (stereo not drawn), the Potency entry was “inactive”.
Consider `CN1c2ccccc2C(NCCCCCCC(=O)O)c2ccc(Cl)cc2S1(=O)=O` (stereo not drawn), for which the Potency entry is “inactive”.
For the molecule `CN[C@]1(c2ccccc2Cl)CCCCC1=O`, the Potency entry was “inactive”.
The same measure, in the same setting: for `C[C@]12CC[C@@H]3c4ccc(OC(=O)N(CCCl)CCCl)cc4CC[C@H]3[C@@H]1CC[C@@H]2OP(=O)(O)O` the value was “inactive”; for `CC(=O)[C@@]1(O)CC[C@H]2[C@@H]3CCC4=CC(=O)CC[C@]4(C)C3(F)[C@@H](O)C[C@@]21C` (stereo partly drawn), “inactive”.

A short description of another assay: qHTS assay for small molecule disruptors of the mitochondrial membrane potential - cell viability (AID 720634). Further: nearly all actives have a fitted effect of over 20% in size. Further: potency means the concentration at half of the fitted maximal effect. The conditions noted are these: HepG2 viability, ATP luminescence (CellTiter-Glo), 1 h; series mostly up to 83.2 µM. The method in brief: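 Luminescence from CellTiter-Glo (ATP content) gave viability in HepG2 cells, read in the same wells as the MMP dye assay after 1 hr compound exposure at 37 C.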
On to `CC(C)=CCN1CC[C@]2(C)c3cc(O)ccc3C[C@H]1[C@H]2C`, for which the Potency entry is “inactive”.
`CN[C@@]1(c2ccccc2Cl)CCCCC1=O`: the Potency result was “inactive”.
On to `CCNC1(c2cccs2)CCCCC1=O` (stereo not drawn), for which the Potency entry was “inactive”.
In the case of `CNC(C)CC1CCCCC1` (stereo not drawn), the Potency result was “inactive”.
The same measure, in the same setting: for `CCC1(c2ccccc2)C(=O)NC(=O)N(C)C1=O` (stereo not drawn) the value was “inactive”; for `COc1cc([C@@H]2c3cc4c(cc3[C@@H](O)[C@H]3COC(=O)[C@H]23)OCO4)cc(OC)c1O`, “inactive”.
For the molecule `CN1CC[C@@]23CCCC[C@@H]2[C@@H]1Cc1ccc(O)cc13`, the Potency entry is “inactive”.
Still for that read-out and setting: for `CNC(C)Cc1ccccc1` (stereo not drawn) the value was “inactive”; for `CN[C@@H](C)Cc1ccccc1`, “inactive”.
The same measure, in the same setting: for `CCCCNC(C)(C)[P+](=O)O` the value was “inactive”; for `O=C1C[C@@H]2OCC=C3CN4CC[C@]56c7ccccc7N1[C@H]5[C@H]2[C@H]3C[C@H]46` (tested in a mixture with another compound), “inactive”; for `O=c1ccc2cc(O[C@@H]3O[C@H](CO)[C@@H](O)[C@H](O)[C@H]3O)c(O)cc2o1`, “inactive”.
Still for that read-out and setting: for `C/C=C(\CC)C(=O)NC(N)=O` the value was “inactive”; for `C[C@]12CCC(=O)C[C@@H]1CC[C@@H]1[C@@H]2CC[C@@]2(C)[C@H]1CC[C@]2(C)O`, “inactive”; for `Cc1nnc2n1-c1ccc(Cl)cc1C(c1ccccc1)=NC2`, “inactive”.
`N#CC(C#N)=Cc1cc(O)c(O)c(O)c1`: the Potency result was “inactive”.
`CCCSc1cc(OC)c(CCN)cc1OC`: the Potency entry was “inactive”.
For the molecule `O=C(O)CCCO`, the Potency entry is “inactive”.
For `O=P1(N(CCCl)CCCl)NC(OO)CCO1` (stereo not drawn), the Potency result was “inactive”.
Consider `COC(=O)[C@H]1[C@@H](OC(=O)c2ccccc2)C[C@@H]2CC[C@H]1N2C`, for which the Potency entry was “inactive”.
For `O=C1CN=C(c2ccccc2)c2cc(Cl)ccc2N1`, the Potency entry was “inactive”.
Regarding `C=C[C@H]1CN2CC[C@H]1C[C@H]2[C@H](OC(=O)OCC)c1ccnc2ccc(OC)cc12`, the Potency entry was “inactive”.
As for `CCc1cc(OC)c(C[C@@H](C)N)cc1OC`, the Potency result is “inactive”.
With `CC(C)[C@H]1C(=O)N2CCC[C@H]2[C@]2(O)O[C@](NC(=O)[C@@H]3C[C@@H]4c5cccc6[nH]cc(c56)C[C@H]4N(C)C3)(C(C)C)C(=O)N12`, the Potency result was “inactive”.
For the molecule `C[C@]12CC[C@H]3[C@@H](CCC4=C(Cl)C(=O)CC[C@@]43C)[C@@H]1CC[C@@H]2O`, the Potency entry was “inactive”.
In the case of `Clc1ccc(C(Cn2ccnc2)OCc2csc3c(Cl)cccc23)c(Cl)c1` (stereo not drawn), the Potency result is “inactive”.
On the same count and under the same terms, for `C[C@@H]1[C@@H]2Cc3ccc(O)cc3[C@@]1(C)CCN2CC1CC1` the value was “inactive”; for `C[C@@H]1[C@H]2Cc3ccc(O)cc3[C@]1(C)CCN2C`, “inactive”.
On the same count and under the same terms, for `CC(C)C[C@H]1C(=O)N2CCC[C@H]2[C@]2(O)O[C@](NC(=O)[C@@H]3C[C@@H]4c5cccc6[nH]cc(c56)C[C@H]4N(C)C3)(C(C)C)C(=O)N12` the value was “inactive”; for `[H+].[H+].[Hg+2].[O-]B([O-])[O-].[c-]1ccccc1`, 13.3 µM (active).
Regarding `C=CCC1([C@@H](C)CCC)C(=O)NC(=O)NC1=O`, the Potency entry is “inactive”.
As for `c1ccc2c(c1)Sc1ccccc1N2C[C@@H]1CN2CCC1CC2`, the Potency result was “inactive”.
On to `C[C@@H](Cc1ccccc1)NCCC(c1ccccc1)c1ccccc1`, for which the Potency result was “inactive”.
As to `CC[C@H]1[C@@H]2C[C@H]3[C@@H]4N(C)c5ccccc5[C@]45C[C@@H](C2[C@H]5O)N3[C@@H]1O` (stereo partly drawn), the Potency entry is “inactive”.
As for `CC(N)Cc1ccc2c(c1)OCO2` (stereo not drawn), the Potency result was “inactive”.
In the case of `CN1c2ccccc2C(NCCCCCCC(=O)O)c2ccc(Cl)cc2S1(=O)=O` (stereo not drawn), the Potency result was “inactive”.
Consider `CN[C@]1(c2ccccc2Cl)CCCCC1=O`, for which the Potency result was “inactive”.
As for `C[C@]12CC[C@@H]3c4ccc(OC(=O)N(CCCl)CCCl)cc4CC[C@H]3[C@@H]1CC[C@@H]2OP(=O)(O)O`, the Potency entry was “inactive”.
In the case of `CC(=O)[C@@]1(O)CC[C@H]2[C@@H]3CCC4=CC(=O)CC[C@]4(C)C3(F)[C@@H](O)C[C@@]21C` (stereo partly drawn), the Potency result is “inactive”.
